# According to article PMC7862700, “An all-to-all approach to the identification of sequence-specific readers for epigenetic DNA modifications on cytosine”:
# Tests used:
# Experiment in all cases: DAPPL (digital affinity profiling via proximity ligation, sequencing); 10 mM Tris-HCl pH 7.5, 50 mM NaCl, 1 mM DTT, 4% glycerol, room temperature, 30 min; GST-TFs on glutathione beads, 16-mer random dsDNA library, 0.1% formaldehyde crosslink after washing; high values mean tight binding
# Conditions in all cases: protein: recombinant; tags: N-terminal GST; dsDNA, one strand shown
# [1] = target: T1, FLI1 (Homo sapiens, UniProt Q01543 1-452)
# T1 sequence: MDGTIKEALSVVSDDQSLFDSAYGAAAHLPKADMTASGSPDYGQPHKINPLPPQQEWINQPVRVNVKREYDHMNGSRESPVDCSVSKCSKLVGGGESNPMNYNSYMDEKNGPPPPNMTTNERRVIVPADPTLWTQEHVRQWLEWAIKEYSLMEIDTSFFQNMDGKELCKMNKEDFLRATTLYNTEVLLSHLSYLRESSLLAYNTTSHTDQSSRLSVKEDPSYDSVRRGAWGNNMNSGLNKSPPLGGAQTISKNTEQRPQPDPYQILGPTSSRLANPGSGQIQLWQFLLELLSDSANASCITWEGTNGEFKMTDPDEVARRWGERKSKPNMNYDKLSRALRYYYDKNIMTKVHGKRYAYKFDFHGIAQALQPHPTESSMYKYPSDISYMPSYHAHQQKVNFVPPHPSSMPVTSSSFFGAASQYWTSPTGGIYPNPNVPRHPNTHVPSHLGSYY
# In short: (§1)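 Binding signal is defined as a hexamer's read frequency for one factor over its frequency for the tag-only sample. To obtain reads, GST-fused human transcription factors were expressed in yeast, captured on glutathione beads, barcoded with DNA and pooled with that sample. Pools met 200 nmole of a 16-mer random double-stranded DNA library in Tris/NaCl/DTT/glycerol buffer for 30 min at room temperature before washing, 0.1% formaldehyde crosslinking, proximity ligation (BsaI/T4 ligase, 1 h, 37 °C), PCR and Illumina NextSeq500 sequencing.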
# [2] = target: T2, ELK1 (Homo sapiens, UniProt P19419 1-428)
# T2 sequence: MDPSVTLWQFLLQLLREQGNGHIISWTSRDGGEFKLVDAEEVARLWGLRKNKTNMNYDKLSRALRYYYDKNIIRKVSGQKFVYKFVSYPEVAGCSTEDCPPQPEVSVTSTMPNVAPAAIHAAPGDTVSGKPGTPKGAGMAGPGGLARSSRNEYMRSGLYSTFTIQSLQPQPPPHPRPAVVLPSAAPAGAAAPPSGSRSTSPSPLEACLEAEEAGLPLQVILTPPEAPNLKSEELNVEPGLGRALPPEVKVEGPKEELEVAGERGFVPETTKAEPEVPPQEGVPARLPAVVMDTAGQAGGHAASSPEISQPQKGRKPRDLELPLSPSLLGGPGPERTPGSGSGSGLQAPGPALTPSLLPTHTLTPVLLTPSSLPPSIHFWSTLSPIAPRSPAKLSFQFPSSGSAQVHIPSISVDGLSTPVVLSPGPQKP
# In short: as §1
# [3] = target: T3, GABPA (Homo sapiens, UniProt Q06546 1-454)
# T3 sequence: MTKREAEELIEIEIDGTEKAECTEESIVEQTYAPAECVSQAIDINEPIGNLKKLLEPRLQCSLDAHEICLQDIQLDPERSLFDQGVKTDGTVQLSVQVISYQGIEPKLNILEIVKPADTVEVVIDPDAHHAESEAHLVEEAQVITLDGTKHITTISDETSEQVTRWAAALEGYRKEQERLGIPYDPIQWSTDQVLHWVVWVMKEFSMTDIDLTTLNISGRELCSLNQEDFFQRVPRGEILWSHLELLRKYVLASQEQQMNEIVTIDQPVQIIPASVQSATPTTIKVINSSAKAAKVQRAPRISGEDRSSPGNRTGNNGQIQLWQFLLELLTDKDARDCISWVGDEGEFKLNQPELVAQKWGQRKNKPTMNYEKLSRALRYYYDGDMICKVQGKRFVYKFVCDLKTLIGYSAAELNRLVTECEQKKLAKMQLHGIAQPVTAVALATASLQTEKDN
# In short: as §1
# [4] = target: T4, ERG (Homo sapiens, UniProt P11308 1-479)
# T4 sequence: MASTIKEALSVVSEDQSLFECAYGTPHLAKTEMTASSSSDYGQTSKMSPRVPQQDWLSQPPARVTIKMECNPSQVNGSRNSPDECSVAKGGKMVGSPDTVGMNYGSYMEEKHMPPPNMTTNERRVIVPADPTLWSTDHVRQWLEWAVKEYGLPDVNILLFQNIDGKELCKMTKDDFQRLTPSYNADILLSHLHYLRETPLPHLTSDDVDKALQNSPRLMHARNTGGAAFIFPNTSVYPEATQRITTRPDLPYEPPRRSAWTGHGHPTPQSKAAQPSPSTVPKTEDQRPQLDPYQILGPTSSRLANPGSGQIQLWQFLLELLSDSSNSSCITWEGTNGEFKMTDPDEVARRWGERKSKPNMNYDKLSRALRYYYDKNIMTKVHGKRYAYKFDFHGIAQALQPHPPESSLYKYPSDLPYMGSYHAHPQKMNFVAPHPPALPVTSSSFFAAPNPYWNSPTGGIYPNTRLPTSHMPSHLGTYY
# In short: as §1
# [5] = target: ELF1 (Homo sapiens, UniProt P32519 1-619)
# Sequence of ELF1 (P32519 whole entry): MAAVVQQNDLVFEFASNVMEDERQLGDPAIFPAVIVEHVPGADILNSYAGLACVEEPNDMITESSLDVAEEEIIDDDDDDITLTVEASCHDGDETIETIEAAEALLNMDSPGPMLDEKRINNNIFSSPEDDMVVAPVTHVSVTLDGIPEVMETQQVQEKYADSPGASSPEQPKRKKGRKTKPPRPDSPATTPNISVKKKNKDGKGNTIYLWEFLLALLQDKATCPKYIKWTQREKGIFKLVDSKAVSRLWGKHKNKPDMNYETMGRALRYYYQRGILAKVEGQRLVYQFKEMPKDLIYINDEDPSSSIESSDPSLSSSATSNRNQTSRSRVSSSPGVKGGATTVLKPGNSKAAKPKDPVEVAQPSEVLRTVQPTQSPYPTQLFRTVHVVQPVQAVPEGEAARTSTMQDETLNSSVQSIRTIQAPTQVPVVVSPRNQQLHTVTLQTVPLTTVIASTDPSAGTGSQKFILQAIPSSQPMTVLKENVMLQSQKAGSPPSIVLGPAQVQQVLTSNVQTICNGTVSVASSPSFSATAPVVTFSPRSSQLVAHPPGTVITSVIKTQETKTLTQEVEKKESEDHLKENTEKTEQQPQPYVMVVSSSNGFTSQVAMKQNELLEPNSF
# In short: as §1
# [6] = target: T5, EHF (Homo sapiens, UniProt Q9NZC4 1-300)
# T5 sequence: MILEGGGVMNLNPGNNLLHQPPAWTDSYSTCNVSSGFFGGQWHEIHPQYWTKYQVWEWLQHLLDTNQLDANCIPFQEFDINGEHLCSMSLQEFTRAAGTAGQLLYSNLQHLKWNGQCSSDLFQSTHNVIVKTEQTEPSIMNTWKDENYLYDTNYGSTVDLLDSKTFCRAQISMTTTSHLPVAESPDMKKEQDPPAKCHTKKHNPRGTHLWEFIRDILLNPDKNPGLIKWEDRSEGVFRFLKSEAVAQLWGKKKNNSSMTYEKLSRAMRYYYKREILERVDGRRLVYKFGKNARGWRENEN
# In short: as §1
# [7] = target: SPI1 (Homo sapiens, UniProt P17947 1-270)
# In short: as §1
# [8] = target: SPIB (Homo sapiens, UniProt Q01892 1-262)
# Sequence of SPIB (Q01892 whole entry): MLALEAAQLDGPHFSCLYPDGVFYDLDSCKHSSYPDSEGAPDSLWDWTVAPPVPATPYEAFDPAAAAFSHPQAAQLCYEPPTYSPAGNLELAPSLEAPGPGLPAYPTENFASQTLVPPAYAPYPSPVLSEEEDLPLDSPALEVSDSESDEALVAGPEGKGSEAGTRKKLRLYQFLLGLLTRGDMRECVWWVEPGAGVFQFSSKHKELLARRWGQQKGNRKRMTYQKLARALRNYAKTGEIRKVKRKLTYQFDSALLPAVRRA
# In short: as §1
# [9] = target: T6, ELK3 (Homo sapiens, UniProt P41970 1-407)
# T6 sequence: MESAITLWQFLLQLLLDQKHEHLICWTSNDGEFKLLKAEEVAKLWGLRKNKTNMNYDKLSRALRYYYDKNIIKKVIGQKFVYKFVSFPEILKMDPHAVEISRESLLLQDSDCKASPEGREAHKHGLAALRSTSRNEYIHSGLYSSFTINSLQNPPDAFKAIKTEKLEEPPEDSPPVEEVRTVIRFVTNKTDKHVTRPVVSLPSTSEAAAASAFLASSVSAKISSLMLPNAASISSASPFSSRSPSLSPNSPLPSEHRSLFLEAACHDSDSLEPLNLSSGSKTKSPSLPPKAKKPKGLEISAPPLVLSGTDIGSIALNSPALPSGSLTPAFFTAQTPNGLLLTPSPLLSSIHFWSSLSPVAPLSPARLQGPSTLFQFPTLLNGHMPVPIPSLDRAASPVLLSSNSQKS
# In short: as §1
# [10] = target: T7, FEV (Homo sapiens, UniProt Q99581 1-238)
# T7 sequence: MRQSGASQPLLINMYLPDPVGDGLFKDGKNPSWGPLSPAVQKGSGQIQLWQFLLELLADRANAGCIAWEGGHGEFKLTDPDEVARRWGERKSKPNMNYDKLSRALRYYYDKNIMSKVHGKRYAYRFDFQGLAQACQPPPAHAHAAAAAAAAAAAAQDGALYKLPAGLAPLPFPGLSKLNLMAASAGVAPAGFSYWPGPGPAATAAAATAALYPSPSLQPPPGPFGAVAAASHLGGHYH
# In short: as §1
# [11] = target: ETV5 (Homo sapiens, UniProt P41161 1-510)
# Sequence of ETV5 (P41161 whole entry): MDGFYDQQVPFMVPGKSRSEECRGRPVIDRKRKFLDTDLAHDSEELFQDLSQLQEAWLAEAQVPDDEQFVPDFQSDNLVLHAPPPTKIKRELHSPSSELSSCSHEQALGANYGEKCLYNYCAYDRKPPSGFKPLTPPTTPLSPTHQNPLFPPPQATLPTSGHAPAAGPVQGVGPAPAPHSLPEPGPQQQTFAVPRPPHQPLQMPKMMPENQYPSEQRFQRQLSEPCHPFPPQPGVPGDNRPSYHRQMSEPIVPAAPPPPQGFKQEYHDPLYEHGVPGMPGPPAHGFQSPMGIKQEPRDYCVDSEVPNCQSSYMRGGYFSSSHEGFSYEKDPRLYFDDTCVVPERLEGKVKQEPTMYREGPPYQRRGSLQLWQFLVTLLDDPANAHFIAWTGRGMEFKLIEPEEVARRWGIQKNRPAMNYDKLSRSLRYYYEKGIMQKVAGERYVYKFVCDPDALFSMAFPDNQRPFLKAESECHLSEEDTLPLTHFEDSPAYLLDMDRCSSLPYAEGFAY
# In short: as §1
# [12] = target: T8, SPIC (Homo sapiens, UniProt Q8N5J4 1-248)
# T8 sequence: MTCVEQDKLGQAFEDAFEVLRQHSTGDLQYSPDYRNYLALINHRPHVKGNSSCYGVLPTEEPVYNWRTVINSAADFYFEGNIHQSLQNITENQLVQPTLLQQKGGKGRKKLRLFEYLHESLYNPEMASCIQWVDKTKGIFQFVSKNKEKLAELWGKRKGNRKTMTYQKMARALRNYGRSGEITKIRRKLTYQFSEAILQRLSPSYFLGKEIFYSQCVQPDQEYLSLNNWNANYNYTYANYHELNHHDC
# In short: as §1
# [13] = target: ELF4 (Homo sapiens, UniProt Q99607 1-663)
# Sequence of ELF4 (Q99607 whole entry): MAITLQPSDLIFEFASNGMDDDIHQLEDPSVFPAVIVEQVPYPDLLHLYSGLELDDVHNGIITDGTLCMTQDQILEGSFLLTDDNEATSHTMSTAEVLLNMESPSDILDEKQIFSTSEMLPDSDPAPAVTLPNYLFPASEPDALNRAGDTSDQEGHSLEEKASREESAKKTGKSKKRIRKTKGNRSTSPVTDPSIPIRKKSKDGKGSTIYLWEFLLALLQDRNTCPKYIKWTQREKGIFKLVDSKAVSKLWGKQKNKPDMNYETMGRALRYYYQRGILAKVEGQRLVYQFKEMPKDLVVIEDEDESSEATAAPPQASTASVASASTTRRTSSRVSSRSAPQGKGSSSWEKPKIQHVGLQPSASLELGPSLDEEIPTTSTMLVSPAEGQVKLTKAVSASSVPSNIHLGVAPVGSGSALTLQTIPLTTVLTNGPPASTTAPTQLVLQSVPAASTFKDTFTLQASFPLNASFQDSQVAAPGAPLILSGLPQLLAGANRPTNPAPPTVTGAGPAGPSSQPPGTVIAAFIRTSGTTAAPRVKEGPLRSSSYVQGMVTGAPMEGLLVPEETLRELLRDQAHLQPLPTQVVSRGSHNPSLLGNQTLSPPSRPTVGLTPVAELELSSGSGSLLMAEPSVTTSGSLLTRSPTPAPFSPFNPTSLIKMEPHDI
# In short: as §1
# [14] = target: ETV1 (Homo sapiens, UniProt P50549 1-477)
# Sequence of ETV1 (P50549 whole entry): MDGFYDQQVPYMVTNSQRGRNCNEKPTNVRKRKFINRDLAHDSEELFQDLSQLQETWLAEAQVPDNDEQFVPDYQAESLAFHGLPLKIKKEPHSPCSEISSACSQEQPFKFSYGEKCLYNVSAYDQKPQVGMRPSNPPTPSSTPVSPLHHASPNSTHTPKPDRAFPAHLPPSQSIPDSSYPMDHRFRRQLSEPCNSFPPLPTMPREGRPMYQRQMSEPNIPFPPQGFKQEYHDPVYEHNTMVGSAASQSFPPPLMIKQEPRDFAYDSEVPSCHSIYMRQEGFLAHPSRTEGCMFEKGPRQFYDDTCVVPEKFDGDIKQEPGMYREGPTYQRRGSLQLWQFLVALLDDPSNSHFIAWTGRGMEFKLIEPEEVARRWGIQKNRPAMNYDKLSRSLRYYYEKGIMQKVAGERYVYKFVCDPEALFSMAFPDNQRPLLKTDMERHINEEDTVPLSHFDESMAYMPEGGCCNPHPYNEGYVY
# In short: as §1
# [15] = target: T9, ERF (Homo sapiens, UniProt P50548 1-548)
# T9 sequence: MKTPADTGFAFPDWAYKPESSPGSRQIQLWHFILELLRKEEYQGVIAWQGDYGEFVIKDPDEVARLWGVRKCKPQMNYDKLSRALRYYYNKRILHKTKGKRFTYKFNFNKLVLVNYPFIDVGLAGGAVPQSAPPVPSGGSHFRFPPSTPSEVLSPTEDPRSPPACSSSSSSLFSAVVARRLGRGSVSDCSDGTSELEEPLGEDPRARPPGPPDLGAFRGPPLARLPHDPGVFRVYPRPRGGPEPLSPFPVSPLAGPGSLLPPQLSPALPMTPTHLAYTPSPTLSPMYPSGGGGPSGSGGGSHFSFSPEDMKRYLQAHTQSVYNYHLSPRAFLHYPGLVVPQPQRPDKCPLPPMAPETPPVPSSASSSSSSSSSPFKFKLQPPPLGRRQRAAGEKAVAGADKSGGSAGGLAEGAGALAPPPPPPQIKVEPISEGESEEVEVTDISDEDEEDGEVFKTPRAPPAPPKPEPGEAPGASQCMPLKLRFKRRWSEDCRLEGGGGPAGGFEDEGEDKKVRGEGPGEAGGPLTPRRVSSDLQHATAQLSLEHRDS
# In short: as §1
# [16] = target: T10, ETV3L (Homo sapiens, UniProt Q6ZN32 1-361)
# T10 sequence: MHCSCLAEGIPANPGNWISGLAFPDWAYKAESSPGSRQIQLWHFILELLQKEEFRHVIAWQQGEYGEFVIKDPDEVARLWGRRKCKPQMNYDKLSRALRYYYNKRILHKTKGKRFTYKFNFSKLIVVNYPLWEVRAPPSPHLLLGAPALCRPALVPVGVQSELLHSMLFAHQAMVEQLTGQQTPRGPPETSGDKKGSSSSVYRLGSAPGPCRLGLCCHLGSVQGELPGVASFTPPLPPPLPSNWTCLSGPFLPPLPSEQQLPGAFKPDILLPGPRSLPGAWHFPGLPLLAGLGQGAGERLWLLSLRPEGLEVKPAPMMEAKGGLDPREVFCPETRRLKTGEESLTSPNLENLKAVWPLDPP
# In short: as §1
# [17] = target: T11, ETS2 (Homo sapiens, UniProt P15036 1-469)
# T11 sequence: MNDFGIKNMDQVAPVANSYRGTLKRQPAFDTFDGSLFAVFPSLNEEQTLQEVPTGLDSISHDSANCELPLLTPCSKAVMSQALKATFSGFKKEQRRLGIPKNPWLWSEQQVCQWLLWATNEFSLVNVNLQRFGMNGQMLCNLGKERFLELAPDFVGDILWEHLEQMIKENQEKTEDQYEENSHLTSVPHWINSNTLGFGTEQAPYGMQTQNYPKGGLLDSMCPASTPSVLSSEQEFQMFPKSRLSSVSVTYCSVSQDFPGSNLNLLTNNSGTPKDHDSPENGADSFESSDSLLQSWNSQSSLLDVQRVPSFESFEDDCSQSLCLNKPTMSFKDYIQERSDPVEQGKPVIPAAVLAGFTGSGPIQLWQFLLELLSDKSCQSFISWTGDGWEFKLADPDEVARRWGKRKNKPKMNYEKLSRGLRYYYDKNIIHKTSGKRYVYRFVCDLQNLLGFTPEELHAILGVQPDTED
# In short: as §1
# [18] = target: T12, SPDEF (Homo sapiens, UniProt O95238 1-335)
# T12 sequence: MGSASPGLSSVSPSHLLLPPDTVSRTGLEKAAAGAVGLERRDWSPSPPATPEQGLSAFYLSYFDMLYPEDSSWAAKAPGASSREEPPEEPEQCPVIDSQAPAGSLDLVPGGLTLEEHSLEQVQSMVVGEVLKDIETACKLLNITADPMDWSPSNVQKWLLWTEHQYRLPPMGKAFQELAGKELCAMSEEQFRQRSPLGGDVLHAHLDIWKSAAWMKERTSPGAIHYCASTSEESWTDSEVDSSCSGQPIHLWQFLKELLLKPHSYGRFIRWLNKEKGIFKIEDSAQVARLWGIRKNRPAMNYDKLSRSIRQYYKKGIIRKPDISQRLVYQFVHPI
# In short: as §1
# [19] = target: T13, ETV3 (Homo sapiens, UniProt P41162-2 1-143)
# T13 sequence: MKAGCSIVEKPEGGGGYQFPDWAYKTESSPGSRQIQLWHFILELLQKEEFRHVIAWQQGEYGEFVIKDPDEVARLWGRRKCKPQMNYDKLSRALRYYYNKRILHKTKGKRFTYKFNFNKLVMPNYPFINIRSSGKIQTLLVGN
# In short: as §1
# [20] = target: ETV6 (Homo sapiens, UniProt P41212 1-452)
# Sequence of ETV6 (P41212 whole entry): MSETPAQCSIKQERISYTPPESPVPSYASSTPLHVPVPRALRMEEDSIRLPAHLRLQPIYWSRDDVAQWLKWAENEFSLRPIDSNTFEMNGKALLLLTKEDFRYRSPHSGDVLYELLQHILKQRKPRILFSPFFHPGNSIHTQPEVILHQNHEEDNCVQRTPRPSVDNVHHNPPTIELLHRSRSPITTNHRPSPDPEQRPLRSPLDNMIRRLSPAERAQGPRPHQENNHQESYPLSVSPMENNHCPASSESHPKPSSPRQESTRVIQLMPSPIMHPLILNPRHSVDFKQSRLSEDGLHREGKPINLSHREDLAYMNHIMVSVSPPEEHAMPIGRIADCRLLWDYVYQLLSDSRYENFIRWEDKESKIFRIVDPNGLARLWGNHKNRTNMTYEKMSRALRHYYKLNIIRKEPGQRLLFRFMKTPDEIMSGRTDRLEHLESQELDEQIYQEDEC
# In short: as §1
sequence,measurement,setting,value
TTGGTC,binding signal,[1],"1.16 fold enrichment (6-mer frequency, TF over GST control)"
same,binding signal,[2],"1.17 fold enrichment (6-mer frequency, TF over GST control)"
same,binding signal,[3],"1.11 fold enrichment (6-mer frequency, TF over GST control)"
same,binding signal,[4],"1.06 fold enrichment (6-mer frequency, TF over GST control)"
same,binding signal,[5],"1.15 fold enrichment (6-mer frequency, TF over GST control)"
same,binding signal,[6],"1.14 fold enrichment (6-mer frequency, TF over GST control)"
same,binding signal,[7],"1.08 fold enrichment (6-mer frequency, TF over GST control)"
same,binding signal,[8],"1.05 fold enrichment (6-mer frequency, TF over GST control)"
same,binding signal,[9],"1.11 fold enrichment (6-mer frequency, TF over GST control)"
same,binding signal,[10],"1.04 fold enrichment (6-mer frequency, TF over GST control)"
same,binding signal,[11],"1.1 fold enrichment (6-mer frequency, TF over GST control)"
same,binding signal,[12],"1.12 fold enrichment (6-mer frequency, TF over GST control)"
same,binding signal,[13],"1.13 fold enrichment (6-mer frequency, TF over GST control)"
same,binding signal,[14],"1.17 fold enrichment (6-mer frequency, TF over GST control)"
same,binding signal,[15],"1.08 fold enrichment (6-mer frequency, TF over GST control)"
same,binding signal,[16],"1.08 fold enrichment (6-mer frequency, TF over GST control)"
same,binding signal,[17],"1.1 fold enrichment (6-mer frequency, TF over GST control)"
same,binding signal,[18],"1.06 fold enrichment (6-mer frequency, TF over GST control)"
same,binding signal,[19],"1.05 fold enrichment (6-mer frequency, TF over GST control)"
same,binding signal,[20],"1.06 fold enrichment (6-mer frequency, TF over GST control)"
